This passage reports growth results from PubChem BioAssay (NCI).

Test in all cases: NCI-60 one-dose screen, 48 h (100 = growth as untreated, 0 = no growth, -100 = all killed)
The test system of one assay is SK-MEL-2 melanoma. Conditions: 10 µM unless noted.
The test system of the next assay is SN12C renal. The note with it: 10 µM unless noted.
In the next assay the test system is UO-31 renal. The note with it: 10 µM unless noted.
Another assay has as its system TK-10 renal.
For a further assay, the system named is ACHN renal. Conditions: 10 µM unless noted.
In another assay the test system is CAKI-1 renal. Conditions: 10 µM unless noted.
The test system of another assay is A498 renal. Conditions: 10 µM unless noted.
The next assay relates to CCRF-CEM leukemia. The note with it: 10 µM.
In a further assay the test system is EKVX NSCLC. Conditions: 10 µM.
Another assay relates to MOLT-4 leukemia. The note with it: 10 µM unless noted.

“And” between values parts separate entries of the source, which are not always exact repeats. Equal entries are not always repeated. Compounds without any hit were thinned out: in the full panel of roughly 83,000, 20% have a hit.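 Assay: single dose, 48 h. Readout: percent growth (0 = no net growth; negative = cell death). Active: <10.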 The source made the active and inactive calls. Where a SMILES comes first, the peptide text is derived from it.

On to `CCCCCCCCCCNC(=O)CI`, for which the growth in the assay on SK-MEL-2 melanoma is -50.1% (active); in the assay on SN12C renal, 33.9% (inactive); in the assay with UO-31 renal it was -90.1% (active); in the assay with TK-10 renal (10 µM unless noted) it was 15.5% (inactive); with ACHN renal, -93.7% (active); in the assay with CAKI-1 renal it was -93.5% (active). The figures for the growth with A498 renal and in the assay on CCRF-CEM leukemia were 111% (inactive) and -47.1% (active), respectively.
For the compound `CCCCCCCCCCCCCCCCC(C(=O)O)C(O)(CC(=O)O)C(=O)O` (configuration not stated), the growth was 95.4% (inactive) and -42.9% (active) in the assay with SK-MEL-2 melanoma; 38.2% (inactive) in the assay on EKVX NSCLC; 110% (inactive) and 17.4% (inactive) with SN12C renal; 94.1% (inactive) and 34% (inactive) with TK-10 renal (10 µM unless noted); 96.8% (inactive) and 28.4% (inactive) in the assay with ACHN renal; 103% (inactive) and 74.9% (inactive) in the assay on CAKI-1 renal. Moreover, the growth with A498 renal is 113% (inactive); with CCRF-CEM leukemia, 2.43% (active).
As for `OCCN1CCCCCCC1`, the growth was 112% (inactive) with SK-MEL-2 melanoma; 93.7% (inactive) in the assay with SN12C renal; 88% (inactive) in the assay with UO-31 renal; 99.9% (inactive) in the assay with TK-10 renal (10 µM unless noted); 103% (inactive) in the assay on ACHN renal; 93.2% (inactive) with CAKI-1 renal. In addition, the growth with A498 renal is 100% (inactive).
As for `Nc1nc(N)c2[nH]cnc2n1`, the growth is 109% (inactive) in the assay on SK-MEL-2 melanoma; 102% (inactive) in the assay on SN12C renal; 86.9% (inactive) in the assay with UO-31 renal; 121% (inactive) in the assay with TK-10 renal (10 µM unless noted); 89.3% (inactive) with ACHN renal; 84.6% (inactive) with CAKI-1 renal. The growth with A498 renal is 109% (inactive); in the assay with CCRF-CEM leukemia it was 98.2% (inactive).
`COc1ccc2cc1Oc1ccc(cc1)C[C@H]1c3cc(c(OC)cc3CCN1C)Oc1c(OC)c(OC)cc3c1[C@H](C2)N(C)CC3`: the growth in the assay on SK-MEL-2 melanoma was 131% (inactive); in the assay with EKVX NSCLC it was 80.5% (inactive); with SN12C renal it was 82.2% (inactive); in the assay on UO-31 renal, 3.4% (active); with TK-10 renal (10 µM), 76.7% (inactive); in the assay on TK-10 renal (100 µM), 71.7% (inactive) and 56.9% (inactive). Moreover, the growth in the assay with ACHN renal is 74.1% (inactive); with CAKI-1 renal it was 68.9% (inactive); in the assay on A498 renal, 72.1% (inactive); in the assay with CCRF-CEM leukemia, 3.76% (active); in the assay with MOLT-4 leukemia it was 28.2% (inactive).
Consider `NC(Cc1ccccc1)C(=O)NC(Cc1ccccc1)C(=O)O` (stereo not drawn) (H-Phe-Phe-OH; configuration not given here), for which the growth with SK-MEL-2 melanoma is 99.1% (inactive) and 104% (inactive); with SN12C renal, 103% (inactive) and 101% (inactive); in the assay with UO-31 renal, 88.5% (inactive) and 86.9% (inactive); in the assay with TK-10 renal (10 µM unless noted), 105% (inactive); with ACHN renal, 103% (inactive); in the assay on CAKI-1 renal it was 106% (inactive) and 97.1% (inactive). The growth was 93.2% (inactive) and 102% (inactive) in the assay on A498 renal; 118% (inactive) and 98.4% (inactive) in the assay on CCRF-CEM leukemia.
With `CC(C)NC(=O)N/C=C(\C#N)C(N)=O`, the growth with SK-MEL-2 melanoma is 101% (inactive); in the assay on EKVX NSCLC, 97.2% (inactive); in the assay with SN12C renal, 99.1% (inactive); with TK-10 renal (10 µM unless noted) it was 99.7% (inactive); with ACHN renal, 94.8% (inactive); with CAKI-1 renal it was 81.5% (inactive). Moreover, the figures for the growth in the assay on A498 renal and in the assay on CCRF-CEM leukemia were 112% (inactive) and 114% (inactive), respectively.
As for `Cc1cc2ccccc2cn1`, the growth is 107% (inactive) with SK-MEL-2 melanoma; 94% (inactive) and 104% (inactive) with SN12C renal; 83.2% (inactive) and 82.6% (inactive) in the assay on UO-31 renal; 103% (inactive) and 93.4% (inactive) with TK-10 renal (10 µM unless noted); 107% (inactive) and 102% (inactive) with ACHN renal; 100% (inactive) and 67.8% (inactive) in the assay with CAKI-1 renal. Further, the growth is 100% (inactive) and 197% (inactive) with A498 renal; 102% (inactive) and 120% (inactive) with CCRF-CEM leukemia; 112% (inactive) and 88.7% (inactive) in the assay with MOLT-4 leukemia.
As for `O=c1[nH]cnc2c1ncn2C1OC(CO)C(O)C1O` (configuration not stated), the growth is 110% (inactive) in the assay with SK-MEL-2 melanoma; 123% (inactive) and 107% (inactive) and 93.1% (inactive) in the assay with EKVX NSCLC; 99.8% (inactive) and 121% (inactive) and 96.1% (inactive) with SN12C renal; 113% (inactive) and 114% (inactive) and 106% (inactive) in the assay with TK-10 renal (10 µM unless noted); 116% (inactive) and 109% (inactive) and 105% (inactive) with ACHN renal; 113% (inactive) and 95.3% (inactive) and 63.4% (inactive) with CAKI-1 renal. Besides, the growth was 116% (inactive) and 129% (inactive) and 113% (inactive) in the assay on A498 renal; 99.5% (inactive) and 90.3% (inactive) and 69.9% (inactive) with CCRF-CEM leukemia.
In the case of `CCCCCCCCCCCCCCCc1ccc(N)c(OC2OC(CO)C(O)C(O)C2O)c1` (configuration not stated), the growth with SK-MEL-2 melanoma was 80.6% (inactive); in the assay with EKVX NSCLC, 81.6% (inactive); in the assay on SN12C renal it was 87.6% (inactive); with UO-31 renal, 57.6% (inactive); in the assay with TK-10 renal (10 µM unless noted) it was 113% (inactive); in the assay with ACHN renal it was 86.1% (inactive). For the same compound, the growth in the assay with A498 renal was 79.2% (inactive); in the assay on CCRF-CEM leukemia, 5.48% (active).
On to `C#CCOC(=O)Nc1ccccc1`, for which the growth with SK-MEL-2 melanoma is 109% (inactive); with SN12C renal, 101% (inactive); in the assay with UO-31 renal it was 97.7% (inactive); with TK-10 renal (10 µM unless noted) it was 103% (inactive); with ACHN renal it was 114% (inactive); with CAKI-1 renal, 98% (inactive). The growth in the assay with A498 renal was 75.2% (inactive); in the assay on CCRF-CEM leukemia it was 112% (inactive); in the assay on MOLT-4 leukemia, 104% (inactive).
With `O=[N+]([O-])c1cccc(SSc2cccc([N+](=O)[O-])c2)c1`, the growth with SK-MEL-2 melanoma is 98.5% (inactive); in the assay on EKVX NSCLC it was 106% (inactive); in the assay on SN12C renal it was 93.7% (inactive); in the assay with UO-31 renal, 86.5% (inactive); in the assay with TK-10 renal (10 µM unless noted), 109% (inactive); with ACHN renal it was 99.5% (inactive). Also, the growth with CAKI-1 renal is 103% (inactive); in the assay on A498 renal, 119% (inactive); in the assay on CCRF-CEM leukemia it was 50.6% (inactive); in the assay on MOLT-4 leukemia, 82.1% (inactive).
